Among the data in PubChem BioAssay are z-score values, retold here.

Structures are written as SMILES. Unmarked numbers belong to inactive results.

The experiment in a line: osmotic lysis modulators in infected erythrocytes, primary screen, PSAC antagonist project, cell-based, P. falciparum Indochina, OD700, 3 h (AID 1156). As to conditions: higher = more signal, called active from +8 up or from −8 down.
Take `CON=C(C)CCC(=O)OC[C@H]1O[C@H](C#Cc2ccccc2)C=C[C@@H]1Oc1ccc(C)cc1`: the z-score is -0.73.
In the case of `CC(C)(C)N1C(=O)[C@H]2[C@H]3[C@H](O)[C@H](O)CC(=NOC[C@@H](O)COCc4ccco4)[C@@H]3CC[C@H]2C1=O`, the z-score is -0.222.
Under `CO[C@@H]1[C@H](O)CO[C@H]1C=Cc1ccccc1` stands 0.837.
With `CCN1C(=O)[C@H]2[C@H]3[C@H](O)[C@H](O)CC(=NOCC[C@@H]4C=C[C@H](OC(C)=O)[C@@H](COC(C)=O)O4)[C@@H]3CC[C@H]2C1=O`, the z-score is -0.376.
Take `CO[C@@H](C1CCCCC1)[C@@H](C)[C@H](OCc1cccc(Br)c1)[C@@H](C)CO`: the z-score was -1.8.
Under `CCOC(=O)CCN1C(=O)[C@H]2[C@H]3[C@H](O)[C@H](O)CC(=NOCC(C)C)[C@@H]3CC[C@H]2C1=O` stands -0.0758; under `CCOC(=O)CCN1C(=O)[C@H]2[C@H]3[C@H](O)[C@H](O)CC(=NO[C@@H]4O[C@H](CO)[C@@H](O)[C@H](O)[C@H]4O)[C@@H]3CC[C@H]2C1=O`, 1.31; under `CO[C@H]1COC(=O)CC=C[C@@H](C)COC(=O)[C@H]2CCCN2C(=O)CC=C[C@H]1C`, -0.521.
Under `CCOC(=O)[C@H](Cc1ccccc1)NC(=O)CCC1CC(OC(=O)NCc2cccc3ccccc23)CC2(CCCC(COC(=O)NCCc3ccccc3OC)O2)O1` (stereo partly specified) stands -0.602.
On to `Cc1ccc(S(=O)(=O)N[C@@H]2COC(=O)CC=C[C@@H](C)[C@H](NS(=O)(=O)c3ccc(C)cc3)COC(=O)[C@H](C)NC(=O)CC=C[C@H]2C)cc1`, for which the z-score is -0.207.
As to `CCN1C(=O)[C@H]2[C@H]3[C@H](O)[C@H](O)CC(=NOCC=C(C)CCC=C(C)C)[C@@H]3CC[C@H]2C1=O`, the z-score was 0.0742.
Regarding `O=C1[C@H]2[C@H]3[C@H](O)[C@H](O)CC(=NOC[C@@H](O)COCc4ccco4)[C@@H]3CC[C@H]2C(=O)N1Cc1ccccc1`, the z-score was 0.618.
The value for `O=C1[C@H]2CCn3c(=O)n(-c4ccccc4)c(=O)n3[C@H]2[C@H](O)[C@@H]2O[C@H]12` was 0.337; that for `CON=C[C@@H](OC)[C@H](C)C=CCC(=O)OC` was -0.779.
Take `CC(C)=CCCC(C)=CCON=C1C[C@@H](O)[C@@H](O)[C@@H]2[C@@H]3C(=O)N(Cc4ccc5c(c4)OCO5)C(=O)[C@@H]3CC[C@@H]12`: the z-score was 2.24.
Take `CC(=O)OC[C@H]1O[C@H](CC=NO[C@@H](C)c2cc(-c3c(C)cc(C)cc3C)no2)C=C[C@@H]1OC(C)=O`: the z-score is 1.12.
As for `COc1ccc(-c2cnnc(CCCn3ccnc3-c3ccccc3)n2)cc1`, the z-score is 0.886.
On to `O=C1C2=CC[C@H]3C(=O)N(c4ccc(F)cc4F)C(=O)[C@H]3[C@H]2[C@H](O)[C@@H]2O[C@H]12`, for which the z-score is -0.708.
Consider `COC(=O)CC=C[C@@H](C)[C@@H](C=NOC[C@@H](O)COCc1ccco1)OC`, for which the z-score is -0.0838.
On to `COC(=O)[C@H](C)NC(=O)CCC1CC(OC(=O)NCc2cccc3ccccc23)CC2(CCCC(COC(=O)NCCCN3CCCC3=O)O2)O1` (stereo partly specified), for which the z-score is 0.0085.
The value for `CCOC(=O)[C@H](CC(C)C)NC(=O)CCC1CC(OC(=O)NCc2ccc3c(c2)OCO3)CC2(CCCC(COC(=O)NCCc3ccccc3OC)O2)O1` (stereo partly specified) was -1.01; that for `CO[C@@H](C(C)C)[C@@H](C)C1OC(=O)CC1O` (stereo partly specified) was -0.566; that for `Cc1ccc(C(C)C)n1C(=O)OC(C)(C)C` was -0.165.
For the compound `CCOC(=O)[C@H](Cc1ccccc1)NC(=O)CCC1CC(OC(=O)NCc2ccc3c(c2)OCO3)CC2(CCCC(COC(=O)NCCOc3ccccc3)O2)O1` (stereo partly specified), the z-score was -0.0818.
For the compound `CSCC[C@@H]1NC(=O)CC=C[C@@H](C)COC(=O)[C@H](C)COC1=O`, the z-score is -0.92.
Under `CO[C@H]1COC(=O)CCC[C@H](C)[C@@H](OC)COC(=O)CC=C[C@@H]1C` stands -0.315; under `CC(C)[C@@H](OCc1ccccc1)[C@H](C)C=NO[C@@H](C)c1cn([C@H](CO)Cc2ccccc2)nn1`, -0.038.
The value for `CCN1C(=O)[C@H]2[C@@H]3C(=CC[C@H]2C1=O)C(=O)[C@H]1O[C@H]1[C@H]3O` was 0.244.
Turning to `CC(C)=CCCC(C)=CCON=C1C[C@@H](O)[C@@H](O)[C@@H]2[C@@H]3C(=O)N(C4CCCCC4)C(=O)[C@@H]3CC[C@H]12`, the z-score is 1.11.
For `C=CC[C@@H]1C=C[C@H](ON=C[C@@H](NS(=O)(=O)c2ccc(C)cc2)[C@H](C)C=CCC(=O)OC)[C@@H](CO)O1`, the z-score was 0.0436.
In the case of `COC(=O)[C@H](C)NC(=O)CCC1CC(OC(=O)NCCc2ccc(F)cc2)CC2(CCCC(COC(=O)NCCOc3ccccc3)O2)O1` (stereo partly specified), the z-score is 0.189.
With `CO[C@@H]1COC(=O)[C@H](COCc2ccccc2)NC(=O)CC=C[C@@H](C)[C@H](OC)COC(=O)[C@@H](C)NC(=O)CC=C[C@H]1C`, the z-score was 0.386.
The value for `CC(CCC(=O)OC[C@H]1O[C@H](C#Cc2ccccc2)C=C[C@@H]1Oc1ccc(C)cc1)=NOC[C@@H](C)[C@H](OCc1ccccc1)C(C)C` was 0.901; that for `COC(=O)[C@H](C)NC(=O)CC=C[C@@H](C)[C@@H]1C=C[C@H](O)[C@@H](CO)O1` was -0.0002.
For the compound `C=CC[C@@H]1C=C[C@H](ON=C(C)CCN2CCCc3nc(C)c(C)cc32)[C@@H](CO)O1`, the z-score is 0.206.
Turning to `O=C1C=C[C@@H](O)[C@@H]2[C@@H]3C(=O)N(Cc4ccccc4)C(=O)[C@@H]3CC[C@@H]12`, the z-score was 0.853.
